From PubChem
S2 tox: reduces viability in counter-screen for ATXN expression inhibitors | hit rate 0.49% among 400,000 | Potency, µM (top dose mostly 56.7 µM), most hits filed as cytotoxic | S2 cells (HEK-293 line with an ATXN2-luciferase reporter) viability, CellTiter-Fluor protease fluorescence, 24 h | AID 651635; note: nearly all actives have a fitted effect of over 40% in size
ATXN2 expr inh: reduces ATXN2 reporter expression in HEK-293 cells; HEK-293 ATXN2-luciferase reporter, luminescence, 24 h; AID 1745845; Potency, µM (series often up to 57 µM), inactives show at the highest dose activity change, negative = inhibition, actives largely listed as inhibitors; hit rate 0.72% among 360,000; note: % is set by controls: 0 for no effect and ±100 for the full control effect; nearly all actives have a fitted effect of over 55% in size
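qHTS (up to 57 uM final) was run with 24 h compound exposure of reporter cells at 37 °C. Each well was multiplexed: SteadyGlo luminescence measured ATXN2-luciferase expression after a fluorogenic Gly-Phe-AFC viability readout (25 uM final).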
HepG2 tox: kills HepG2 cells in TGF-b inhibitor counter-screen. HepG2 CAGA-GFP viability, ATP luminescence, 18 h. Potency, µM (top dose mostly 46.1 µM), without a hit: top-dose activity change, negative = cytotoxicity, hits mostly cytotoxic. hit rate 0.76% among 410,000
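HepG2 CAGA-GFP cells (1000/well, DMEM with 1% FBS) received compound, then TGF-beta at 500 pg/mL final, and were incubated 18 hours at 37 degrees C. Viability was read by CellTiter-Glo luminescence. Media-only wells were set as complete cell-killing and DMSO as no toxicity.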
TGFb SMAD3 inh: blocks TGF-b signaling; HepG2 CAGA-GFP TGF-b/SMAD3 reporter, GFP fluorescence, 18 h; TGF-beta stimulated, 500 pg/mL final; Potency, µM (highest dose often 46.1 µM), inactives show at the top dose activity, negative = inhibition, actives largely listed as inhibitors; hit rate 1.2% among 410,000; note: % is set by controls: 0 for no effect and ±100 for the full control effect; nearly all actives have a fitted effect of over 65% in size
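Inhibition of TGF-beta-driven CAGA-GFP reporter expression in HEPG2 cells is measured by cellular GFP fluorescence after 18 h stimulation with 500 pg/mL recombinant TGF-beta in 1% FBS medium at 37 degrees C.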
DT40 TDP1 no CPT: qHTS for Inhibitors of human tyrosyl-DNA phosphodiesterase 1 (TDP1): qHTS in cells in absence of CPT; Potency, µM (highest dose often 46.2 µM), for inactives: at the highest dose activity change, negative = growth inhibition, hits mostly inhibitors; DT40 Tdp1-/- hTDP1 cells, no CPT, ATP luminescence, 48 h; hit rate 15% among 420,000; note: % is set by controls: 0 for no effect and ±100 for the full control effect; nearly all actives have a fitted effect of over 55% in size
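DT40 Tdp1-/-;hTDP1 cells, no CPT (DMSO vehicle only), 400 cells/well; compounds pin-transferred; ≥48 hr, 37 °C; CellTiter-Glo 30 min RT dark, luminescence read.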
TDP1 cell CPT: DT40-hTDP1 cell growth loss with CPT. chicken DT40 Tdp1-/-;hTDP1 cells + 20 nM CPT, ATP luminescence, 48 h. hit rate 12% among 420,000. AID 686979. Potency, µM (titrated, usually from 46.2 µM), for the others: at the top dose activity change, negative = growth inhibition, hits mostly inhibitors; note: % is set by controls: 0 for no effect and ±100 for the full control effect; nearly all actives have a fitted effect of over 55% in size
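Cell growth measured by CellTiter-Glo luminescence after a minimum 48 h, 37 C compound exposure with 20 nM CPT in Tdp1-knockout DT40 cells stably expressing hTDP1, seeded 400/well; qHTS titration format.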
The depositor's hits bear a star; i = inactive; ? = inconclusive; / = not tested or not shown; [ ] = dose if it differs, or a comment. Sampled rows, rich in hits. Any-hit rate of the full collection: about 17%. Calls come from the whole dose curve; as a rule, active = well fitted curve in the direction sought with a large enough effect; inconclusive = small, poorly fitted or top-dose-only effect, or another doubt; inactive = no such curve, though single readings can be large; an effect the other way counts as inactive or inconclusive. Potency is the fitted concentration of half-maximal effect.

SMILES | S2 tox | ATXN2 expr inh | HepG2 tox | TGFb SMAD3 inh | DT40 TDP1 no CPT | TDP1 cell CPT
COc1cc(C(=O)NCCC(=O)NCc2cccs2)cc(OC)c1OC | i | / | 2% | 8% | -5% | -7%
O=C(Nc1ccc(S(=O)(=O)N2CCN(Cc3ccccc3)CC2)cc1)c1cnccn1 | i | -21% | 5% | 0% | 5.2µM* | 9.2µM*
Nc1ccccc1N=Cc1ccc(-c2cccc(Cl)c2)o1 | i | 0% | -35% | ? | 23µM* | 21µM*
Cc1ccc(/C=C/c2onc(C)c2S(=O)(=O)N2CCC(C(=O)NCC(C)c3ccccc3)CC2)cc1 (stereo not drawn) | i | -3% | -3% | 6% | -24% | ?
COc1ccccc1NC(=O)CSc1nc2n[nH]c(C)c2c(=N)n1-c1ccccc1Cl | i | ? | -16% | -30% | 26µM* | 23µM*
CCOc1ccc(NC(=O)COc2ccc(S(=O)(=O)N3CCOCC3)cc2)cc1 | i | -14% | -6% | 8% | ? | 3.3µM*
Cn1ccnc1-c1nnn(-c2ccc(Cl)c(Cl)c2)n1 | i | 6% | -15% | -1% | -3% | -5%
COc1ccc(NC(=O)c2ccc(C(=O)c3ccccc3)o2)cc1 | i | 32% | -24% | -4% | 2.1µM* | ?
O=C(Nc1ccc(Cc2ccncc2)cc1)c1cc(F)c(F)cc1Cl | i | / | 5% | -11% | -17% | -4%
Cc1ccc2c(=O)c(C(=O)c3ccc(F)cc3)cn(CC(=O)NCc3ccccc3Cl)c2n1 | i | 2% | -8% | 0% | -7% | -24%
Cc1cc(C)n2nc(-c3ccc(Cl)cc3)cc2n1 | i | / | -75% | -12% | ? | ?
Cc1cc(C)cc(Oc2ccc(C(F)(F)F)cc2C#N)c1 | i | 2% | -36% | -9% | -22% | -10%
COc1ccc(CNC(=O)c2ccc(CS(=O)(=O)c3ccccc3OC)o2)cc1 | / | / | -1% | -12% | ? | -28%
CCn1c(C)nc2cc(NS(=O)(=O)c3ccccc3)cc(C(=O)N3C[C@@H](C)O[C@@H](C)C3)c21 | ? | / | / | / | -15% | -3%
CC(C)C(=O)NC(c1ccco1)c1ccc2cccnc2c1O (stereo not drawn) | ? | ? | -18% | -23% | 4.6µM* | 3.3µM*
Cc1nc2sc(C(=O)NCc3ccc(Cl)cc3)c(NC(=O)c3ccccc3)c2c(C)c1C | i | 3% | -32% | ? | ? | 13µM*
O=C1C2C3C=CC(C3)C2C(=O)N1/N=C/c1cc(Br)cc([N+](=O)[O-])c1O (stereo not drawn) | i | -10% | 9% | -17% | 23µM* | ?
CCOC(=O)c1ccc(NC(=O)c2nc[nH]c2C(=O)N[C@H](C)CO)cc1 | i | 5% | -3% | -1% | -23% | 2%
COc1ccc(N2CCN(C(=O)CSc3nnc4n3C(C)(C)Cc3ccccc3-4)CC2)cc1 | i | -10% | -13% | -27% | 21µM* | ?
O=[N+]([O-])c1ccc(N2CCN(c3ccc(F)cc3)CC2)cc1 | i | 5% | -42% | 0% | -12% | -5%
COc1ccc(Cl)cc1N(C)C(=O)CCc1nc(-c2ccc(C)cc2)no1 | i | -9% | -2% | -20% | 23µM* | 18µM*
Cc1cc(C)c2oc(C(=O)N(Cc3ccccc3)C3CCS(=O)(=O)C3)cc(=O)c2c1 (stereo not drawn) | ? | -9% | -16% | 4% | ? | 8%
COc1ccc(S(=O)(=O)N2c3ccccc3OCC2CC(=O)O)cc1 (stereo not drawn) | ? | / | -2% | 2% | 29µM* | ?
COC(=O)c1ccc(NC(=O)NC(C)c2c(-n3cccc3)sc(C)c2C)cc1 (stereo not drawn) | / | / | -70% | / | ? | ?
CCN(CC)c1ccc(C(NC(=O)C(C)C)c2ccc3cccnc3c2O)cc1 (stereo not drawn) | i | / | -23% | ? | 2.9µM* | 2.9µM*
SMILES | S2 tox | ATXN2 expr inh | HepG2 tox | TGFb SMAD3 inh | DT40 TDP1 no CPT | TDP1 cell CPT
CCOc1ccc(S(=O)(=O)N(CC(=O)NCc2cccnc2)c2ccc(F)cc2)cc1 | i | 2% | -12% | -8% | 18µM* | ?
O=C(NCCCN1CCOCC1)C(=O)N/N=C/c1c2ccccc2cc2ccccc12 | i | ? | -56% | 111% | 21µM* | ?
COc1ccc(-c2nn(CCC#N)cc2/C=N/O)cc1OC | i | -1% | -1% | -1% | 3% | 6%
O=C(c1ccc(Cl)c(NC2=NC3CS(=O)(=O)CC3S2)c1)N1CCN(c2ccc(F)cc2)CC1 (stereo not drawn) | i | 2% | -6% | 4% | 3% | -27%
O=C(Nc1ccc(Cl)cc1)c1ccc(-n2cccn2)c([N+](=O)[O-])c1 | i | -5% | -26% | -4% | 15µM* | 23µM*
O=C1c2oc3ccc(F)cc3c(=O)c2C(c2ccc(F)cc2)N1CCCN1CCOCC1 (stereo not drawn) | i | 1% | -12% | -8% | -26% | -34%
Cc1cc(SCC(=O)N/N=C/c2ccc(O)cc2O)nc2ccccc12 | i | 13µM* | -12% | -11% | 4.1µM* | ?
COc1ccc(C(=O)c2ccccc2C(=O)c2ccccc2)cc1 | ? | -12% | -13% | -4% | 16µM* | ?
CSCCC1NC(=O)N(CC(=O)Nc2ccc3c(c2)OCCO3)C1=O (stereo not drawn) | i | 5% | -8% | 6% | 0% | -1%
CCC(C)n1c(=O)c2sccc2n2c(CCCC(=O)N3CCC(C(N)=O)CC3)nnc12 (stereo not drawn) | i | 6% | -2% | -17% | -2% | -1%
CC(C)(O)C1CC[C@@]2(C)C3CCC4[C@@]5(C)CCCC(C)(C)C5C(O)C[C@]4(C)[C@]3(C)CC[C@@H]12 (stereo partly drawn) | / | / | / | / | -3% | 3%
COc1ccc(CN2CCN(C(=O)c3ccc(CNS(=O)(=O)c4ccc(C)cc4)cc3)CC2)c(OC)c1OC | i | / | -1% | -17% | 13µM* | 13µM*
O=C(N/N=C/c1cccs1)c1cncc(Br)c1 | i | -24%[11.3 µM] | 1% | -13% | -5% | 5%
O=C(CN1CCN(c2ccccc2F)CC1)c1c[nH]c2ccccc12 | i | 7% | -12% | 2% | ? | ?
Nc1nc(F)cc(NCc2ccccc2)n1 | i | / | -16% | 0% | -8% | 5%
COc1cc(Nc2ccc(S(N)(=O)=O)cc2)c([N+](=O)[O-])nc1[N+](=O)[O-] | ? | / | -12% | ? | ? | 16µM*
Cc1ccccc1-c1ccc(CN2CCc3nnc(C(NS(C)(=O)=O)C(C)C)n3CC2)cc1 (stereo not drawn) | i | / | / | / | ? | ?
O=P(O)(O)OC(Cn1cncn1)(Cn1cncn1)c1ccc(F)cc1F | i | / | / | / | 5% | 16%
CCCc1ccc(C(O)c2ncc(-c3ccccc3F)[nH]2)cc1 (stereo not drawn) | i | 31% | -42% | -18% | ? | 18µM*
